# High-throughput results (PubChem)
# pAkt inh: Akt phosphorylation inhibition; activity change, % for hits at 50 µM; Neuro2A IGF-stimulated pAkt S473 HTRF, 20 min; hits give low values; 360,000 tested, 0.32% active; AID 651550; in the data active = activity change below about -80%; inconclusive = mostly about -51% to -80%; note: % is set by controls: 0 for no effect and ±100 for the full control effect
#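 Neuro2A cells (4,500/well, DMEM with 0.5% FBS) were treated with compound at a single 50 µM final concentration, stimulated with 6 nM IGF for 20 min at 37 °C, and lysed. Phospho-Akt Ser473 was read by HTRF as 665/615 ratio ×10^4.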
# aSyn yeast inh: rescues yeast growth from alpha-synuclein toxicity; Yeast expressing alpha-synuclein, growth rescue, BacTiter-Glo, 24 h; Potency, µM (doses to about 46.1 µM), for inactives: top-dose growth rescue (activation), usual class: activators; 370,000 tested, 0.14% active; AID 652106; note: potency is the fitted concentration of half-maximal effect; % of control where 0% means no effect; nearly all actives have a fitted effect of over 65% in size
#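 Rescue of yeast growth: cells expressing toxic alpha-synuclein, induced in galactose at OD600 0.02, incubated with compound 24 h at 30 C. ATP luminescence quantified growth; inhibitors of toxicity appear as activators.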
# FUS suppressor: suppressors of FUS proteinopathy in yeast | S. cerevisiae FUS-expressing, growth rescue, OD600, 24 h | 390,000 tested, 0.24% active | Potency, µM (titrated, usually from 76.6 µM), hits mostly activators;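 note: potency is the fitted concentration of half-maximal effect; plate controls were DMSO vehicle for no effect and reference control for full effect; nearly all actives have a fitted effect of over 55% in size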
#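 Read-out: OD at 600 nm after 24hr at 30C, reporting rescue of FUS-induced yeast toxicity. Cells at OD 0.005 in galactose (2%) minimal medium; compounds tested in a dilution series; CP55940 titration from 92uM final as control.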
# Abeta rescue: restores growth of yeast expressing A-beta42 peptide; yeast expressing A-beta42, growth rescue, OD600, 48 h; response scale: 0% DMSO, 100% iron-clioquinol control; Potency, µM (doses to about 46.1 µM), actives largely listed as activators; 410,000 tested, 0.063% active; AID 1347071; note: potency is the fitted concentration of half-maximal effect; nearly all actives have a fitted effect of over 55% in size
#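 Growth rescue measured by 600 nm absorbance after 48 h yeast culture at 30 C with compound. Values normalized between DMSO and an equimolar ferric chloride plus clioquinol control.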
# TDP-43 yeast inh: TDP-43 toxicity inhibition in yeast; TDP-43 expressing yeast growth rescue, BacTiter-Glo, 24 h; AID 652104; Potency, µM (doses to about 46.1 µM), without a hit: top-dose growth rescue (activation), usual class: activators; 410,000 tested, 1.8% active; note: potency is the fitted concentration of half-maximal effect; % of control where 0% means no effect; nearly all actives have a fitted effect of over 50% in size
#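 Growth rescue of TDP-43-toxic yeast measured as ATP luminescence (BacTiter-Glo). Cells grown to mid-log in raffinose, induced in galactose at OD600=0.02, exposed to compound 24 hr at 30 deg C.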
# Numbers without * were called inactive; i = inactive; ? = inconclusive; . = no result shown; [ ] = dose if it differs, or a comment. Compounds with a hit are over-represented: about 2.3% of the library has one in this group of screens. Unless noted, calls come from the whole dose curve; as a rule, active = well fitted curve in the direction sought with a large enough effect; inconclusive = small, poorly fitted or top-dose-only effect, or another doubt; inactive = no such curve, though single readings can be large; an effect the other way counts as inactive or inconclusive.
SMILES,pAkt inh,aSyn yeast inh,FUS suppressor,Abeta rescue,TDP-43 yeast inh
Cc1cccc(NC(=O)C2CCCN(S(=O)(=O)c3c(C)noc3/C=C/N(C)C)C2)c1C (centres undefined),.,.,?,i,19.7%
CCOC(=O)c1ccn(-c2nc(-c3cccc(OC)c3)cc(C(F)(F)F)n2)n1,.,.,i,i,?
COc1ccc2c(c1)C(=O)N1[C@H]3c4cc(Cl)ccc4OC[C@@H]3[C@H](c3ccccc3)[C@]1(C)C(=O)N2,i,-2.6%,?,?,25.9%
O=C(Cc1cccs1)N(Cc1cccs1)C1(C(=O)NC2CCCC2)CCCCC1,i,0.0%,i,i,20µM*
COc1ccc(NC(=O)COC(=O)/C=C/c2cccs2)c(OC)c1,i,-0.3%,i,i,13.8%
COc1ccc(OC)c(C2C=C(C34CC5CC(CC(C5)C3)C4)NC(=S)N2)c1 (centres undefined),i,1.7%,i,?,-17.6%
O=C(c1ccc(S(=O)(=O)N2CCCC2)cc1)N1CCCc2ccccc21,i,1.1%,i,i,20.9%
O=C(NC(=S)NNC(=O)[C@H]1C[C@@H]1c1ccccc1)c1ccc(F)cc1,i,3.55µM*,i,?,10µM*
Cc1ccc2c(c1)[C@H]1[C@H](CO2)[C@H](c2ccccc2)[C@]2(C)C(=O)N(Cc3ccc(F)cc3)CC(=O)N12,i,0.4%,i,15.8µM*,21.4%
CC(C)c1ccc(S(=O)(=O)NCc2ccc3c(c2)OCO3)cc1,i,14.8%,i,i,11.2µM*
COc1cccc(CNC(=O)CN2C(=O)N(c3ccc(C)cc3C)S(=O)(=O)c3ccccc32)c1OC,.,.,i,i,18.2%
O=C1c2ccccc2NC(c2c(Cl)cccc2Cl)N1Cc1ccccc1 (centres undefined),i,-9.7%,i,i,25.1µM*
COC(=O)[C@]12C[C@H](CC(=O)NCc3cccc4ccccc34)C(=O)N(Cc3ccc(Cl)cc3Cl)C1=C[C@H](COCc1ccccc1)O[C@@H]2C,.,.,i,.,.
COc1ccc(/C=C/C(=O)Nc2nc3n(n2)C(c2ccc(F)cc2)C=C(c2ccccc2)N3)cc1 (centres undefined),.,.,?,i,0.0%[9.22 µM]
CCOC(=O)Cn1c(S(=O)(=O)Cc2ccc(Cl)cc2)nc(-c2ccccc2)c1-c1ccccc1,i,-3.3%,i,i,0.7%
CCc1nn(CC(=O)NCCc2ccc(Cl)cc2)c(=O)c2cc3c(OC)cccc3n12,.,.,i,i,-9.5%
CCCCCCCCN1C(=O)[C@H](CC(=O)NCc2ccccc2)C[C@@]2(C(=O)OCC)CCC=C12,i,10.4%,?,i,12.8%
Cc1ccc2cc(CN(C(=O)c3ccco3)c3ccccc3)c(=O)[nH]c2c1,i,18.0%,i,i,-29.4%
CCC(C)c1ccc(O)c(NC(=S)NC(=O)c2cccs2)c1 (centres undefined),i,12.6µM*,i,?,?
CC1(C(=O)Nc2cccc3c2CCCC3)CCN1C(=O)CCC1CCCC1 (centres undefined),i,?,i,i,?
CCCCCCC(=O)OCC(=O)c1ccc2c(c1)NC(=O)CO2,i,8.4%,i,i,15.8µM*
Cc1ccccc1C(=O)NNC(=S)NC(=O)c1cccs1,i,3.55µM*,i,i,?
CCn1ccc(C(=O)NC2=C(C#N)CCC2)n1,-115.0%*,0.3%,i,i,2.9%
c1ccc(OCCSc2nnnn2C2CCCCC2)cc1,-111.7%*,0.8%,i,i,12.5%
Oc1ccc(NCc2ccc(OCc3ccccc3Cl)cc2)cc1,.,.,i,i,?
SMILES,pAkt inh,aSyn yeast inh,FUS suppressor,Abeta rescue,TDP-43 yeast inh
COc1ccc(-c2cc3nc(C)c(CCC(=O)NC(C)c4ccccc4)c(C)n3n2)c(OC)c1 (centres undefined),.,.,i,i,12.2%
Fc1ccc(N2CCN(c3ncnc4c3nc3n4CCCCC3)CC2)cc1,.,.,i,i,12.8%
Cc1ccc(C(C)C)c(OCCSc2nc(-c3ccccc3F)nc3cc(=O)[nH]n23)c1,.,.,i,i,1.6%
CC(=O)Nc1ncnc2c1c(-c1ccc(Cl)cc1)nn2C(C)(C)C,i,3.55µM*,i,i,8.9%
Brc1ccc(-c2nnc(-c3ccccc3Br)o2)cc1,.,-1.8%,i,i,-20.8%
Cc1cc(NS(=O)(=O)c2ccc(-c3ccccc3)cc2)no1,i,4.5%,i,?,10µM*
CC(=O)c1ccc(N2C(=O)N(Cc3cccc(C(F)(F)F)c3)c3ccccc3S2(=O)=O)cc1,.,.,i,i,23.4%
CC(C)CC(NC(=O)OC(C)(C)C)c1cn([C@@H](CCCCNC(=O)OC(C)(C)C)C(=O)N2CCN(C(=O)OC(C)(C)C)CC2)nn1 (some centres undefined),i,0.1%,7.94µM*,i,1.4%
CC1CCCCN1C(=S)NC(=O)c1cc(Br)ccc1Cl (centres undefined),i,13.0%,i,i,25.1µM*
O=C(COC(=O)C1CCC(=O)N1)Nc1ccc(Cl)cc1Cl (centres undefined),i,0.9%,i,i,14.3%
Cc1ccc(Cl)cc1NC(=O)COC(=O)C1CCCC1,.,-5.0%,i,5.62µM*,18.6%
C/C(=N\NC(=O)c1cccnc1)c1ccc(Br)cc1,i,-4.3%,i,i,-8.9%
O=S(=O)(c1ccccc1)N(CC(F)(F)F)c1ccc(C(O)(C(F)(F)F)C(F)(F)F)cc1,i,-19.0%,i,?,22.4µM*
O=C1c2ccccc2C(=O)N1CC1CO1 (centres undefined),i,-7.9%,i,i,-19.9%
Cc1ccc(S(=O)(=O)N2CCOC23CCN(C(=O)c2ccccc2Br)CC3)cc1,i,4.5%,i,.,15.8µM*
O=C(C1CCN(S(=O)(=O)Cc2ccccc2)CC1)N1CCN(c2ccc(F)cc2)CC1,.,.,i,i,22.4µM*
CCSC(=O)N1CCN(/[N+]([O-])=N/Oc2ccc([N+](=O)[O-])cc2[N+](=O)[O-])CC1,.,-59.7%,.,.,.
COc1ccccc1C1/C(=C(/O)c2ccccc2)C(=O)C(=O)N1CC(C)O (centres undefined),i,5.2%,i,?,12.4%
CN(CC1COc2ccccc2O1)C(=S)Nc1ccccc1 (centres undefined),i,13.9%,i,?,12.6µM*
O=C(COc1ccc(-c2ccccc2)cc1)Nc1cccnc1,i,-8.7%,i,i,22.4µM*
